# Screening results deposited in PubChem by National Center for Advancing Translational Sciences (NCATS).
# Rows were chosen to be rich in hits. Some 19% of all compounds tested hit in one or more screens of this group.
# DT40 TDP1 no CPT: qHTS for Inhibitors of human tyrosyl-DNA phosphodiesterase 1 (TDP1): qHTS in cells in absence of CPT. DT40 Tdp1-/- hTDP1 cells, no CPT, ATP luminescence, 48 h. Potency, µM (doses to about 46.2 µM), actives largely listed as inhibitors. actives 15% (n = 420,000). AID 686978, 2013; note: nearly all actives have a fitted effect of over 55% in size
#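 Camptothecin absent (DMSO only). Human TDP1-complemented DT40 knockout cells, 400 cells/well, 37 °C for minimum 48 hr; ATP measured via CellTiter-Glo, 30 min dark incubation, luminescence.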
# TGFb SMAD3 inh: qHTS for Inhibitors of TGF-b | HepG2 CAGA-GFP TGF-b/SMAD3 reporter, GFP fluorescence, 18 h; TGF-beta stimulated, 500 pg/mL final | Potency, µM (top dose mostly 46.1 µM), actives largely listed as inhibitors | actives 1.2% (n = 410,000) | AID 588855, 2011; note: nearly all actives have a fitted effect of over 65% in size
#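 GFP signal (ex488/em500-530) from TGF-beta-stimulated HEPG2 CAGA-GFP cells, 500 pg/mL final, 18 h at 37 degrees C in DMEM plus 1% FBS, normalized to unstimulated and DMSO-stimulated controls.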
# TDP1 inh: qHTS Assay for Inhibitors of Tyrosyl-DNA Phosphodiesterase (TDP1); Tyrosyl-DNA phosphodiesterase 1 (Homo sapiens), Q9NUW8; recombinant TDP1, AlphaScreen DNA substrate cleavage; Potency, µM (doses to about 130 µM), hits mostly inhibitors; actives 0.28% (n = 350,000); note: nearly all actives have a fitted effect of over 40% in size
# Target sequence (Q9NUW8 whole entry, looked up): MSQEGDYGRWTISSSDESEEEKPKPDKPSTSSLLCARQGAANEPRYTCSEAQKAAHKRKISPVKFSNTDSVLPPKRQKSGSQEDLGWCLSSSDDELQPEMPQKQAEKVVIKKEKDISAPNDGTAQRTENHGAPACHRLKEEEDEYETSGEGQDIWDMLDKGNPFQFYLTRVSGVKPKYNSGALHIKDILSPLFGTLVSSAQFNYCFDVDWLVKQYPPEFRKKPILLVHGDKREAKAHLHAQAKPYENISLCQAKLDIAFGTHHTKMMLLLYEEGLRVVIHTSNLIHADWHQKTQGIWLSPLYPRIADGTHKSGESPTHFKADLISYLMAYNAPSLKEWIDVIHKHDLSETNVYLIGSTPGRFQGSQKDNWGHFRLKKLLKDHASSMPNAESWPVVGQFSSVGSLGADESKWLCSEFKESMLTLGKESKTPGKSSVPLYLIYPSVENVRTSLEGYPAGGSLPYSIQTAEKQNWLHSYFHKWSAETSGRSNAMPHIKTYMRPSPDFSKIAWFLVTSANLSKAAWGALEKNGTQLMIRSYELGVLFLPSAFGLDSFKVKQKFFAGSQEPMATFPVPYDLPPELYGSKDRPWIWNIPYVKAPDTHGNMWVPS
#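 E. coli-derived human Tdp1, 1 nM final. Cpd preinc 15 min RT; substrate 15 nM final, 5 min RT; AS bead mix 10 ug/ml final, 10 min RT. Signal loss = tyrosine-FITC cleavage. No-enzyme wells = max signal.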
# IL1B secr inh: qHTS for Inhibitors of Inflammasome Signaling: IL-1-beta AlphaLISA Primary Screen; THP-1 LPS/ATP IL-1B secretion, AlphaLISA, 16 h; active compounds read low; activity change, % at 57.5 µM; actives 4.7% (n = 360,000); AID 743279, 2014; in the data active = activity change below about -50%; inconclusive = mostly about -30% to -49%
#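 Secreted IL-1B measured by AlphaLISA bead assay after 16 h compound exposure of THP-1 cells; compounds (final up to 57.5 uM) added 1 h before LPS (250 ng/mL) and ATP (1.25 mM) stimulation; lower signal means less secretion.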
# HepG2 tox: qHTS for Inhibitors of TGF-b: Cytotox Counterscreen; Potency, µM (doses to about 46.1 µM), actives largely listed as cytotoxic; actives 0.76% (n = 410,000); HepG2 CAGA-GFP viability, ATP luminescence, 18 h
#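 HepG2 CAGA-GFP cells (1000/well, DMEM with 1% FBS) received compound, then TGF-beta at 500 pg/mL final, and were incubated 18 hours at 37 degrees C. Viability was read by CellTiter-Glo luminescence. Media-only wells were set as complete cell-killing and DMSO as no toxicity.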
# TDP1 cell CPT: qHTS for Inhibitors of human tyrosyl-DNA phosphodiesterase 1 (TDP1): qHTS in cells in presence of CPT | chicken DT40 Tdp1-/-;hTDP1 cells + 20 nM CPT, ATP luminescence, 48 h | Potency, µM (highest dose often 46.2 µM), most hits filed as inhibitors | actives 12% (n = 420,000); note: nearly all actives have a fitted effect of over 55% in size
#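 Cell growth measured by CellTiter-Glo luminescence after a minimum 48 h, 37 C compound exposure with 20 nM CPT in Tdp1-knockout DT40 cells stably expressing hTDP1, seeded 400/well; qHTS titration format.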
# Hits are given with their value; - = inactive; ? = inconclusive; . = not tested or not shown; [ ] = another dose, or the depositor's remark. Unless noted, calls come from the whole dose curve; as a rule, active = well fitted curve in the direction sought with a large enough effect; inconclusive = small, poorly fitted or top-dose-only effect, or another doubt; inactive = no such curve, though single readings can be large; an effect the other way counts as inactive or inconclusive.
SMILES,DT40 TDP1 no CPT,TGFb SMAD3 inh,TDP1 inh,IL1B secr inh,HepG2 tox,TDP1 cell CPT
Cc1ccc2[nH]c(=O)c(CN(CC3CCCO3)C(=O)c3ccco3)cc2c1 (centres undefined),.,.,-,.,.,.
CCOC(=O)C1CCN(CC(=O)Nc2cc(C)c3c(=O)oc4ccccc4c3n2)CC1,-,-,-,.,-,-
COc1ccc(C(=O)N2CCC3(CCCN(Cc4ccc(C#N)cc4)C3)CC2)cc1,18.4µM,.,.,.,.,-
NC(=O)CSc1nc(C2CC2)nc2sc3c(c12)CCCC3,-,-,-,-,-,-
CC[C@H](C)[C@H](NC(=O)[C@H](C)NC(=O)[C@H](CC(N)=O)NC(=O)[C@H](CCCCN)NC(=O)[C@H](Cc1ccccc1)NC(=O)[C@H](CC(C)C)NC(=O)[C@@H](NC(=O)[C@@H](NC(=O)[C@H](CC(C)C)NC(=O)[C@@H]1CCCN1C(=O)[C@@H](NC(=O)[C@H](CCC(N)=O)NC(=O)[C@H](CO)NC(=O)[C@H](CCCCN)NC(=O)[C@H](CCC(=O)O)NC(=O)[C@H](CO)NC(=O)[C@@H](NC(=O)[C@H](CCSC)NC(=O)[C@H](Cc1ccccc1)NC(=O)CNC(=O)CNC(=O)[C@@H](N)Cc1ccc(O)cc1)[C@@H](C)O)[C@@H](C)O)C(C)C)[C@@H](C)O)C(=O)N[C@H](C(=O)N[C@@H](CCCCN)C(=O)N[C@@H](CC(N)=O)C(=O)N[C@@H](C)C(=O)N[C@@H](Cc1ccc(O)cc1)C(=O)N[C@@H](CCCCN)C(=O)N[C@@H](CCCCN)C(=O)NCC(=O)N[C@@H](CCC(=O)O)C(=O)O)[C@@H](C)CC,-[4.12 µM],.,-,.,.,-[4.12 µM]
CN(C)/[N+]([O-])=N\Oc1cc(OC(=O)c2ccc(N)cc2)c([N+](=O)[O-])cc1[N+](=O)[O-],.,-,.,.,-,.
COc1ccc(CCN(C)C(=O)c2c(C)nn(-c3ccccc3)c2C)cc1OC,-,-,-,-,-,-
CC(=O)Nc1cccc(NC(=O)c2ccc3c(c2)CCN3S(=O)(=O)c2ccccc2)c1,?,-,-,?,-,?
CC(=O)Nc1ccc(S(=O)(=O)NCCS(=O)(=O)N2CCN(c3ccccc3F)CC2)cc1,21µM,-,-,-,-,16µM
COCCN(C(=O)CC1C(=O)NCCN1CC(c1ccccc1)c1ccccc1)C(C)C (centres undefined),-,-,-,-,-,-
Cc1cc2nc(Sc3c([N+](=O)[O-])nc(C)n3Cc3ccccc3)[nH]c2cc1C,11.6µM,-,-,-97.6,-,7.31µM
O=C(CCl)N1N=C(c2ccco2)CC1c1cccs1 (centres undefined),1.8µM,?,-,-105,-,2.1µM
CCCNc1nc2c(c(=O)n(C)c(=O)n2C)n1Cc1ccc(F)cc1,9.2µM,-,-,-,-,6.51µM
CC1=C(C(=O)Nc2ccc(C)cc2C)C(c2cccs2)n2nc(SCc3ccc(Cl)cc3)nc2N1 (centres undefined),12µM,-,-,.,-,10µM
CCOC(=O)C1CCCN(c2c(C(=O)c3ccc(OCC)cc3)cnc3ccccc23)C1 (centres undefined),?,-,-,.,-,18µM
Cc1cc(C(=O)COC(=O)c2cccnc2Cl)c(C)n1C,-,-,-,-,-,-
Nc1c(C(=O)Nc2ccccc2)sc2nc3c(c(-c4ccco4)c12)CCC3,9.2µM,-,-,-,-,8.2µM
Cc1[nH]nc(Nc2ccc(Br)cc2)c1[N+](=O)[O-],18.4µM,-,.,-,-,20.6µM
COc1cccc(NC(=O)Cn2c(=O)n(CCc3cccc(C)c3)c(=O)c3ccccc32)c1,-,?,-,.,-,-
O=C(CSc1nccn1Cc1ccccc1)NCc1ccco1,-,-,-,.,-,-
NC1=NCCCC1,2.7µM,.,-,.,.,3.8µM
O=C1CC(N2CCC(O)(c3ccc(Br)cc3)CC2)C(=O)N1c1ccc(Cl)cc1 (centres undefined),26µM,-,-,-,-,?
COc1ccc(Cl)cc1NC(=O)c1cc2nc(-c3ccc(C)cc3)cc(C(F)(F)F)n2n1,?,-,-,.,-,-
CCOC(=O)c1c(NC(=O)c2nc(SCC)ncc2Cl)sc(C(C)=O)c1C,-,-,-,.,-,-
CCOC(=O)c1ccc(NC(=S)N(CCN2CCCCCC2)Cc2cccs2)cc1,14.6µM,-,-,-,-,?
SMILES,DT40 TDP1 no CPT,TGFb SMAD3 inh,TDP1 inh,IL1B secr inh,HepG2 tox,TDP1 cell CPT
Cc1cc(-c2nc3cc(F)ccc3s2)ccc1N,-,?,.,-75.5,-,-
O=C1OCCN1C(=O)[C@H]1[C@H](c2ccc(F)cc2)C(c2ccc(F)cc2)=NN1c1ccc(Br)cc1,?,11.2µM,-,-61.2,-,?
CC(C)CSC1=NSC2=NC(=O)/C(=C\c3cccs3)C(=N)N12,20.6µM,?,-,-72.5,-,?
COc1cccc(C(=O)Nc2nc3ccccc3[nH]2)c1,?,-,-,-,-,-
C[C@@H]1Cc2ccccc2N1NC(=O)c1ccc(Cl)c(S(N)=O)c1 (some centres undefined),.,.,-,.,.,.
COc1ccc(NC(=O)C2CCN(S(=O)(=O)c3cc(-c4noc(C)n4)ccc3C)CC2)cc1,?,-,-,.,-,-
CC(=O)c1ccc(Nc2cc(C)nc3c(C)cccc23)cc1,1.3µM,-,-,-,-,1.3µM
COc1ccc(N(CC(=O)N2CCN(Cc3ccccc3)CC2)S(C)(=O)=O)cc1OC,-,-,.,-,-,-
CCN(CC)S(=O)(=O)c1ccc2c(c1)c(=O)c(C(=O)N1CCN(c3cc(C)ccc3C)CC1)cn2C,?,-,-,.,-,-
COc1ccc(Cl)cc1NC(=O)CSc1nnc2[nH]c(=O)cc(C)n12,-,?,-,.,-,-
Cc1ccc(-c2c(C(=O)NCCc3ccc(Cl)cc3)oc(=O)c3ccccc23)cc1,?,11µM,-,.,-,?
